DAX1 inh-1 – DAX1 (NR0B1) inhibition, primary screen. HEK293T StAR-luciferase reporter, SF-1/DAX-1 repression relief. inhibition, % at 6.8 µM. hit rate 1.1% among 370,000. AID 652010;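 active = inhibition above the mean over all tested compounds plus 3 SD, cut at about 3.6% in these data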;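 also: 0% = DAX-1 cells with DMSO and 100% = cells lacking DAX-1 with DMSO; higher inhibition means more luminescence from relief of DAX-1 repression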
SMARCA2 act – activators of SMARCA2 function; MG213 cells, MMTV-luciferase reporter, dexamethasone, overnight; activation, % at 9.1 µM; hit rate 1% among 370,000; in the data active = activation above about 7.8%;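 also: 0% = vehicle wells and 100% = reference activator wells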
DAX1 inh-2 – NR0B1 (DAX1) inhibition; P51843; HEK293 Gal4-DAX1 luciferase reporter, luminescence; inhibition, % at 6.75 µM; hit rate 0.99% among 340,000;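 active = inhibition above the mean over all tested compounds plus 3 SD, cut at about 4.2% in these data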;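 also: 0% = DAX1-transfected cells with DMSO and 100% = empty-vector control cells with DMSO; inhibition shows as a rise in luminescence from relieved DAX1 repression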
Target sequence (P51843 207-470 limits assumed): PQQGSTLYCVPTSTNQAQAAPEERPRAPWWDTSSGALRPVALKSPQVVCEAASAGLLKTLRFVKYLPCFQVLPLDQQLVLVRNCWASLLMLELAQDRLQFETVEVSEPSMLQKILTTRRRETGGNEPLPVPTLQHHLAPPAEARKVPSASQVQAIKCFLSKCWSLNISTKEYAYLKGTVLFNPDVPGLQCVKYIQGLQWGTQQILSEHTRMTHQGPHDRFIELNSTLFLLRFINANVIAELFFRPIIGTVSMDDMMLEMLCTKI
hcDAF12 agonist – activates DAF-12 receptor from parasite H. contortus; AID 652067; hit rate 1.4% among 370,000; activation, % at 6.8 µM; HEK293 hcDAF-12 lit1-tk-luc reporter, luminescence; 0% DMSO, 100% Δ7-dafachronic acid;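 active = activation above the mean of all tested compounds plus 3 SD, cut at about 5.5% in these data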;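 also: 100% = response to 3 µM Δ7-dafachronic acid high control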
hgDAF12 agonist – activates the H. glycines DAF-12 receptor ligand-binding domain; AID 687014; hit rate 1.8% among 370,000; activation, % at 6.8 µM; HEK293 GAL4-hgDAF12 UAS-luciferase reporter, agonist luminescence; normalized to butyrate control;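 active = activation above a cutoff set at the mean of all screened compounds plus 3 SD, cut at about 10% in these data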;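 also: 0% = DMSO wells and 100% = sodium butyrate wells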
ssDAF-12 act – S. stercoralis DAF-12 activation, primary screen; HEK293 ssDAF-12/GRIP1 lit1-tk-luc reporter, luminescence; % of 3 µM dafachronic acid response; activation, % at 6.8 µM; hit rate 1% among 370,000; AID 652126;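 active = activation above the mean over all tested compounds plus 3 SD, cut at about 0.9% in these data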;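 also: 0% = DMSO-only wells and 100% = 3 µM delta7-dafachronic acid wells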
LXR ag – activates human LXR-beta, counter-screen for hcDAF-12 agonists; shares compounds with hcDAF12 agonist; HEK293 Gal4-LXR tk-luc reporter, luminescence, 24 h; normalized: DMSO 0%, positive control 100%; activation, % at 6.8 µM; 3,400 tested, under 10 active; AID 743027;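 active = mean percent activation of the reporter above a cutoff set as the average over tested compounds plus their standard deviation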
hcDAF12 conf – hcDAF-12 agonism, confirmation assay. shares compounds with hcDAF12 agonist. activation, % at 6.8 µM. HEK293 hcDAF-12 lit1-tk-luc reporter, luminescence; % of Δ7-dafachronic acid response. hit rate 61% among 3,400;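 active = mean activation across triplicate tests above the threshold derived from the earlier primary screen, cut at about 5.5% in these data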;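 also: 0% = DMSO only wells and 100% = 3 µM Δ7-dafachronic acid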
hgDAF12 ag – confirmation of H. glycines DAF-12 agonists; hit rate 80% among 3,300; activation, % at 6.8 µM; HEK293 GAL4-hgDAF12 luciferase reporter, agonist mode; percent of butyrate response; shares compounds with hgDAF12 agonist;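 active = mean activation over triplicate wells above the hit cutoff derived from the earlier primary screen, cut at about 11% in these data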;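 also: 0% = DMSO low control and 100% = 2 mM sodium butyrate high control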
LXRb DAF12 ctr – counter-screen for DAF-12 agonists: agonists of human LXR-beta | HEK293 Gal4-LXR luciferase reporter, 24 h | activation, % at 6.8 µM | shares compounds with hgDAF12 agonist | 3,300 tested, under 10 active;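 active = mean activation of the triplicate above a set limit carried over from the primary screen, none filed active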
The depositor's hits bear a star; . = no result given. Sampled rows, rich in hits. Any-hit rate of the full collection: about 4.8%.

SMILES	DAX1 inh-1	SMARCA2 act	DAX1 inh-2	hcDAF12 agonist	hgDAF12 agonist	ssDAF-12 act	LXR ag	hcDAF12 conf	others
CC1CCCN(C(=O)CN2C3CCC2CC(O)(c2ccc(F)cc2)C3)C1 (centres undefined)	-1	-3	0	-1	-2	0	.	.
CC(=Nc1ccccc1N)c1c(O)n(C)c(=O)[nH]c1=O	2	6	3	7.7*	10	1.8*	0	1
COc1cc(C2c3cc4c(cc3CC3COC(=O)C32)OCO4)cc(OC)c1O (centres undefined)	4.2*	-3	-1	-1	-4	-1	.	.
COc1ccc(-c2cc(=Nc3cccc(C(=O)O)c3)c3cc(C)ccc3o2)cc1	3	3	-1	5	19*	0.9*	.	.	hgDAF12 ag=19*;LXRb DAF12 ctr=1
O=C(c1ccc(Cl)cc1)C1CCCN(Cc2ccc3c(c2)OCCO3)C1 (centres undefined)	0	-1	0	-1	1	0	.	.
CC(=O)N1N=C2C3CCN(CC3)C2C1c1ccccc1 (centres undefined)	-1	-4	1	-1	-2	-1	.	.
COc1ccc(OC)c(C(c2c(O)c3ccccc3oc2=O)c2c(C)n(C)n(-c3ccccc3)c2=O)c1 (centres undefined)	0	0	6.6*	-1	0	-1	.	.
Cc1ccc(N)c(C(=O)c2ccc(Br)cc2)c1	0	2	1	0	6	-1	.	.
COc1ccc2nc(NC3=NCCN3)sc2c1	3	4	3	10*	12*	1.0*	1	7.4*
O=Cc1c(C(=O)O)n(Cc2ccccc2F)c2ccccc12	0	1	1	7.9*	0	0	0	5
O=C1CN(C(=O)COC(=O)Cc2ccccc2)c2ccccc2N1	1	-2	4.4*	-1	3	0	.	.
C[n+]1c(-c2ccccc2)c2cc(N)ccc2c2ccc(N)cc21	-2	-4	-2	-1	0	0	.	.
O=C(N/N=C/c1c(O)n(C2CCCCC2)c(=S)[nH]c1=O)c1ccccc1O	0	-1	1	-1	0	-1	.	.
CSc1ccc(C(=O)C2CCCN(Cc3cc4ccccc4[nH]3)C2)cc1 (centres undefined)	0	0	0	6.7*	0	1	0	6
CN(C)C(=O)Oc1cccc(NC(=O)c2ccccc2C(F)(F)F)c1	0	-2	0	-1	-1	-1	.	.
COc1ccccc1N1CCN(Cc2ccccc2)CC1	0	1	0	0	1	-2	.	.
CCN1C(=O)NC(=O)/C(=C\c2cn(CC(=O)N3CCCCC3)c3ccccc23)C1=O	1	-2	0	0	0	-1	.	.
CCNC(=O)NC(=O)C(C)OC(=O)c1c(C)nn(Cc2ccccc2)c1Cl (centres undefined)	0	-1	6.3*	-1	-1	-2	.	.
N#Cc1ccc(NC(=O)CN2C(=O)NC3(CCCCCCC3)C2=O)cc1Cl	1	0	-2	-1	-6	-1	.	.
CN1C(=O)NC(=O)C(C)(C2=CCCCC2)C1=O (centres undefined)	3.9*	-1	3	5	22*	-1	.	.	hgDAF12 ag=13*;LXRb DAF12 ctr=0
